Each structure is given as a SMILES string. About 83,000 compounds went through this panel and 20% of them were active in at least one assay; those are over-represented in the sample as a whole.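 Assay: single dose, 48 h. Readout: percent growth (0 = no net growth; negative = cell death). Active: <10.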 Values without a mark were called inactive. The source made the active and inactive calls.

40 molecules from PubChem BioAssay (NCI) can be followed below.

One test deals with SW-620 colon. Description: NCI-60 one-dose screen, 48 h (100 = growth as untreated, 0 = no growth, -100 = all killed). The conditions noted are these: 10 µM unless noted.
Turning to `CCC(=C(c1ccc(OCCN2CCCCCC2)cc1)c1ccc(OCCN2CCCCCC2)cc1)c1ccc(Cl)cc1`, the growth was -49.2% (active). As to `O=C(/C=C/c1ccccc1)c1cccc(O)c1`, the growth is 104%. On the same count and under the same terms, to `O=C(/C=C/c1cccc(F)c1)c1cccc(OCCCOc2cccc(C(=O)/C=C/c3cccc(F)c3)c2)c1` belongs 14.3%; to `Brc1ccc2[nH]cc(-c3nn4cc(-c5nccs5)nc4s3)c2c1`, 25.2%.

For the molecule `CN1CCN(c2ccc(Nc3nc(NCCCNS(=O)(=O)c4ccc(F)cc4)c4sccc4n3)cc2)CC1`, the growth is 70.1%. Take `N#Cc1c(-c2cccs2)cc(-c2cnccn2)nc1SCC(=O)N/N=C/c1ccncc1`: the growth is 112%. On the same count and under the same terms, to `CN(C)c1ccc(-c2cc(-c3c[nH]c4ccccc34)nc(N)c2C#N)cc1` belongs 21.4%. The same measure, in the same setting: the result for `O=C(CSc1nc2ccccc2c(=O)n1-c1ccccc1)N/N=C/c1ccc(Oc2ccc(Br)cc2)cc1` reads 29.6%.

As for `CCc1cc(O)ccc1Nc1cc(-c2ccc(-n3cccn3)cc2)[nH]n1`, the growth is 63.1%. Same read-out and setting: to `C#C[C@]1(O)CC[C@H]2[C@@H]3CC=C4c5sc(N(C)c6ccccc6)nc5CC[C@]4(C)[C@H]3CC[C@@]21C` belongs 92.3%. On the same count and under the same terms, to `COc1cc(C(C)=C(c2ccc(OCCN(C)C)cc2)c2ccc(OCCN(C)C)cc2)ccc1F` belongs 104%; to `C#CCN(C)CCCOc1ccc(NCc2ccc(C(=O)NO)cc2)cc1Cl`, 12.2%; to `CSc1ccc(C(=NNS(=O)(=O)c2ccc(C)cc2)c2ccc(Cl)cc2)cc1`, 102%. For the molecule `Clc1ccc2[nH]cc(-c3nn4cc(-c5cccnc5)nc4s3)c2c1`, the growth was 104%. For the molecule `COc1ccc(/C=N/NC(=O)CSc2nc(-c3cnccn3)cc(-c3cccs3)c2C#N)cc1OC`, the growth is 60.8%. The same measure, in the same setting: the result for `N#Cc1cnc2ccc(-c3cnc4n[nH]nc4c3)cc2c1N1CCc2cc(F)c(Cl)cc21` reads 26.8%.

Another test relates to MCF7 breast. The description is as above. The conditions noted are these: 10 µM unless noted.
With `CCOC(=O)c1cnc2c(-c3ccc(Cl)c(Cl)c3)cnn2c1`, the growth is 82.8%. Same read-out and setting: to `CCCc1[nH]c(-c2cc(N)ccc2Cl)c2c1C(=O)CCCC2` belongs 87.1%; to `O=C(Nc1ccc(N=Cc2c(O)[nH]c3ccccc23)cc1)Nc1ccc(S(=O)(=O)Nc2ncccn2)cc1`, 85%. Turning to `Cc1ccc(NC(=O)Nc2nc3ccc([N+](=O)[O-])cc3s2)cc1`, the growth is 2.35% (active). On the same count and under the same terms, the result for `COc1ccc(C2C(C#N)=C(/N=C/c3ccc(Cl)cc3)Oc3c2sc2c(C)cccc32)cc1` (stereo unspecified) reads 21.5%. Still for that read-out and setting: to `Cc1ccc2c(n1)C(=O)C(Cl)=C(Nc1ccc(C(F)(F)F)cc1)C2=O` belongs -56.1% (active); to `Brc1cc(-c2cc(-c3ccc4c(c3)OCCO4)[nH]n2)cs1`, 14.7%. Same read-out and setting: to `CN(C)c1cccc2c(S(=O)(=O)Nc3cccc(-c4csc(NC(=O)CCCCCN5CCN(CCO)CC5)n4)c3)cccc12` belongs 35.8%; to `CC1=C(C)C(=O)C(Nc2cccc(C(=O)OC(C)(C)C)c2)=CC1=O`, 46%; to `C=C(C)[C@@H]1CC[C@]2(C(=O)O)CC[C@]3(C)[C@H](CC[C@@H]4[C@@]5(C)C/C(=C/c6ccccn6)C(=O)C(C)(C)[C@@H]5CC[C@]43C)[C@@H]12`, 18.7%. For the molecule `Nc1ccc(Nc2ncnc3sc4c(c23)CCN(Cc2ccccc2)C4)cc1`, the growth was 84.5%. Same read-out and setting: to `Cc1ccsc1[C@H]1c2[nH]c3ccccc3c2C[C@H]2C(=O)N(CCCCCCC(=O)NO)CC(=O)N12` belongs 50.1%; to `C=C(C)[C@@H]1CC[C@]2(COCCCNCCCN)CC[C@]3(C)[C@H](CC[C@@H]4[C@@]5(C)CC[C@H](O)C(C)(C)[C@@H]5CC[C@]43C)[C@@H]12`, -75.4% (active); to `C#C[C@]1(O)CC[C@H]2[C@@H]3CC=C4c5sc(NCc6ccccc6)nc5CC[C@]4(C)[C@H]3CC[C@@]21C`, 21.7%. Same read-out and setting: the result for `Clc1ccc(CSc2nnc(-c3ccc(Cl)cc3)n2-c2ccccc2)cc1` reads 84.5%. On the same count and under the same terms, the result for `Cc1ccc(C(=O)CSc2nc3ccccc3c(=O)n2C)cc1` reads 78.3%; that for `CCn1c2ccc(/C=N/N(C)S(=O)(=O)CCN(C)C)cc2c2cc(/C=N/N(C)S(=O)(=O)CCN(C)C)ccc21`, 22.1%; that for `CN1CCN(c2ccc(Nc3nc(NCCCNS(=O)(=O)c4ccc(Cl)cc4)c4sccc4n3)cc2)CC1`, 20%.

In the case of `CCCCCCCCCCCC(=O)NC(C)(C)C(=O)N1CCCC1C(=O)NC(C)(C)C(=O)NC(C)(C)C(=O)N1CCCC1C(=O)NC(C)(C)C(=O)NC(C)(C)C(=O)N1CCCC1C(=O)NC(C)C(=O)NCCC(=O)NC(C)C(=O)NC(C)(C)C(=O)NC(C)(C)C(=O)NC(C)(C)C(=O)NCCC(=O)NC(C)(C)C(=O)NC(C)(C)C(=O)NC(C)(C)C(=O)NC(C)C(=O)NCCC(=O)O` (stereo unspecified), the growth was -81.5% (active). Same read-out and setting: to `O=C(CCCCCCN1CC(=O)N2[C@@H](c3ccc(Cl)s3)c3[nH]c4ccccc4c3C[C@H]2C1=O)NO` belongs 14.7%; to `Clc1cccc(/C=N/Nc2nc(N/N=C/c3cccc(Cl)c3)nc(N3CCCCC3)n2)c1`, 83.1%; to `COc1ccc(Cn2cc(C#N)c(N)c2C(C)=O)cc1`, 90.4%.

With `C#Cc1nc(/C=C\CCCCCCC(=O)NO)cs1`, the growth was 35.2%. For `CC1(C)CC[C@]2(C(=O)O)CC[C@]3(C)C(=CC[C@@H]4[C@@]5(C)CC[C@H](NOCCCN)C(C)(C)[C@@H]5CC[C@]43C)[C@@H]2C1`, the growth was 68.2%. As for `CCC(=C(c1ccc(OCCN2CCCCCC2)cc1)c1ccc(OCCN2CCCCCC2)cc1)c1ccc(Cl)cc1`, the growth was -63.7% (active). In the case of `O=C(/C=C/c1ccccc1)c1cccc(O)c1`, the growth is 14%.

As for `O=C(/C=C/c1cccc(F)c1)c1cccc(OCCCOc2cccc(C(=O)/C=C/c3cccc(F)c3)c2)c1`, the growth is 10.2%. Still for that read-out and setting: to `Brc1ccc2[nH]cc(-c3nn4cc(-c5nccs5)nc4s3)c2c1` belongs 33.9%; to `CN1CCN(c2ccc(Nc3nc(NCCCNS(=O)(=O)c4ccc(F)cc4)c4sccc4n3)cc2)CC1`, 31.2%.

In the case of `N#Cc1c(-c2cccs2)cc(-c2cnccn2)nc1SCC(=O)N/N=C/c1ccncc1`, the growth is 92.5%. Still for that read-out and setting: to `CN(C)c1ccc(-c2cc(-c3c[nH]c4ccccc34)nc(N)c2C#N)cc1` belongs 28%; to `O=C(CSc1nc2ccccc2c(=O)n1-c1ccccc1)N/N=C/c1ccc(Oc2ccc(Br)cc2)cc1`, 68.9%. Same read-out and setting: to `CCc1cc(O)ccc1Nc1cc(-c2ccc(-n3cccn3)cc2)[nH]n1` belongs 34.3%; to `C#C[C@]1(O)CC[C@H]2[C@@H]3CC=C4c5sc(N(C)c6ccccc6)nc5CC[C@]4(C)[C@H]3CC[C@@]21C`, 67.3%; to `COc1cc(C(C)=C(c2ccc(OCCN(C)C)cc2)c2ccc(OCCN(C)C)cc2)ccc1F`, 93.8%. The same measure, in the same setting: the result for `C#CCN(C)CCCOc1ccc(NCc2ccc(C(=O)NO)cc2)cc1Cl` reads 18%.

Regarding `CSc1ccc(C(=NNS(=O)(=O)c2ccc(C)cc2)c2ccc(Cl)cc2)cc1`, the growth is 88.2%. On the same count and under the same terms, the result for `Clc1ccc2[nH]cc(-c3nn4cc(-c5cccnc5)nc4s3)c2c1` reads 72.3%; that for `COc1ccc(/C=N/NC(=O)CSc2nc(-c3cnccn3)cc(-c3cccs3)c2C#N)cc1OC`, 53.7%; that for `N#Cc1cnc2ccc(-c3cnc4n[nH]nc4c3)cc2c1N1CCc2cc(F)c(Cl)cc21`, 8.34% (active).
